According to PubChem BioAssay (NCI):
This is part of a sample that, as a whole, favours compounds with a hit. Of some 79,000 tested, about 15% had one in any assay. No stated cut-off is given here; in the data, active means growth inhibition above about 70%; inactive means the rest.

How the values were obtained:
[1] = NCI Yeast Anticancer Drug Screen. Data for the rad50 strain (AID 155);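 further: 0% = growth of vehicle-only cultures of the same strain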; conditions: S. cerevisiae rad50 strain growth inhibition; at 50.0 µM; active compounds read high
Procedure, shortened: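 Genetically altered yeast (DNA repair pathway); compound treatment; growth inhibition vs vehicle ctrl.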

[2] = NCI Yeast Anticancer Drug Screen. Data for the mec2-1 strain (AID 157); conditions: S. cerevisiae mec2-1 strain, at 50.0 µM, active compounds read high
Procedure, shortened: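 Cells of the genetically defined mec2-1 yeast strain are incubated with test compound. Inhibition of growth is calculated against vehicle-treated controls.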

[3] = NCI Yeast Anticancer Drug Screen. Data for the sgs1 mgt1 strain (AID 161);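 further: 0% = growth of cultures given vehicle only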; conditions: S. cerevisiae sgs1 mgt1 strain, at 50.0 µM, active compounds read high
Procedure, shortened: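 Mutant yeast exposed to compound; growth scored against vehicle-only wells.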

[4] = NCI Yeast Anticancer Drug Screen. Data for the cln2 rad14 strain (AID 165);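 further: 0% = growth equal to vehicle treated cultures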; conditions: S. cerevisiae cln2 rad14 strain, at 50.0 µM, active compounds read high
Procedure, shortened: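 The screen exposed genetically defined yeast (cln2 rad14) to test compounds and scored growth inhibition relative to vehicle-treated controls.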

[5] = NCI Yeast Anticancer Drug Screen. Data for the bub3 strain (AID 167); conditions: S. cerevisiae bub3 mutant strain, at 50.0 µM, active compounds read high
Procedure, shortened: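 Yeast carrying a defined mutation is treated with each compound, and growth is compared with that of vehicle-exposed cells to give inhibition.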

[6] = NCI Yeast Anticancer Drug Screen. Data for the mlh1 rad18 strain (AID 175); conditions: S. cerevisiae mlh1 rad18 strain growth inhibition; at 50.0 µM; active compounds read high
Procedure, shortened: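 Compound-treated yeast growth, normalised to vehicle controls. Strain bears defined DNA repair mutations.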

Measured: growth inhibition

C=CCNC(=O)C(=O)NCC=C
inactive: [1] 3.65% | [2] -16.2% | [3] -11.2% | [4] -24.6% | [5] -8.25% | [6] 2.1%

CCN(CC)C(=O)c1c(-c2ccccc2)nc(-c2ccccc2)c(C(=O)N(CC)CC)c1Cl
inactive: [1] 42% | [2] 14.6% | [3] 21.6% | [4] 21.6% | [5] 1.05% | [6] 27.8%

NC(=O)C(N)C(N)=NCc1ccccc1 (stereo unspecified)
inactive: [1] 10% | [2] 1.35% | [3] 4.15% | [4] -7.25% | [5] -2.3% | [6] 13.5%

CCNC(=O)C1CCN(Cc2c[nH]c3ccccc23)CC1
inactive: [1] -19.4% | [2] 0.1% | [3] 33.2% | [4] -12.9% | [5] 0.6% | [6] -18.1%

c1ccc(CN2CCC(=NN3CCCCC3)CC2)cc1
inactive: [1] 19.9% | [2] -9.5% | [3] 23.2% | [4] 15.2% | [5] 17.9% | [6] -8.55%

COc1cc(C(=O)N2CCCCCCC2)cc(OC)c1OC
inactive: [1] -13.8% | [2] 38.5% | [3] 10.9% | [4] -19.7% | [5] 28.7% | [6] -6.45%

[N-]=[N+]=Nc1ncnc2c1sc(=S)n2-c1ccccc1
inactive: [1] -6.65% | [2] 21.1% | [3] -24.1% | [4] 3.6% | [5] 15.8% | [6] -2.4%

CC1CC(c2ccccc2)Nc2nc3ccccc3n21 (stereo unspecified)
inactive: [1] 5.65% | [2] 3.45% | [3] -4.7% | [4] 7.95% | [5] 5.65% | [6] -14.3%

CC(=O)C(C)CCOC1(C)OCCC1C (stereo unspecified)
inactive: [1] -7.4% | [2] 5.25% | [3] -13.1% | [4] -22.2% | [5] -36.4% | [6] 7%

COc1cc(N)c(OC)nn1
inactive: [1] -1.1% | [2] 9.4% | [3] 3.15% | [4] -14.8% | [5] 11.3% | [6] -10.4%

CC(C)=CCCC(C)(OC1OC(COC2OCC(O)C(O)C2O)C(O)C(O)C1O)C1CCC2(C)C1C(O)CC1C3(C)CCC(OC4OC(CO)C(O)C(O)C4OC4OC(CO)C(O)C(O)C4O)C(C)(C)C3CCC12C (stereo unspecified)
inactive: [1] -15.8% | [2] -26.1% | [3] -6.05% | [4] 6.6% | [5] 4.55% | [6] 18.4%

CCCCCCCCCCCCCCCCN1c2ccccc2C(C)(C)C12C=Cc1cccc([N+](=O)[O-])c1O2 (stereo unspecified)
inactive: [1] 2.85% | [2] -0.6% | [3] 13.7% | [4] 14.2% | [5] -3.1% | [6] -3.2%

CN(C)c1ccc(C2(c3ccc(N(C)C)cc3)NNC(=O)c3ccccc32)cc1
inactive: [1] 17.2% | [2] 7.95% | [3] 9.35% | [4] 12.7% | [5] 21.1% | [6] -0.3%

CCC(OC(=O)Nc1ccc(S(=O)(=O)NC2CCCCC2)cc1)c1ccco1 (stereo unspecified)
inactive: [1] 26.9% | [2] 3.65% | [3] 26.8% | [4] 10.8% | [5] 5.65% | [6] 4.15%

COc1cccc(C)c1C(O)CC1CCCN1 (stereo unspecified)
inactive: [1] 21.6% | [2] 3.75% | [3] 7.2% | [4] 29.8% | [5] 11.7% | [6] 6.05%

CCOC(=O)c1cnc(N)nc1N
inactive: [1] 6.35% | [2] -16.1% | [3] -6.3% | [4] -88.3% | [5] -8.3% | [6] 24.1%

CCN(CC)CCOC(=O)OCCN(CC)CC
inactive: [1] -13.5% | [2] -12.1% | [3] -7.3% | [4] 4.45% | [5] 17.9% | [6] -38.8%

O=[N+]([O-])c1cc(O)ccc1O
inactive: [1] 5.4% | [2] 5.45% | [3] 0% | [4] -10.7% | [5] -1% | [6] 12%

CN(Cc1ccccc1)c1ccc(C(=O)O)cc1
inactive: [1] -2.65% | [2] 2.3% | [3] -5.55% | [4] -19% | [5] -23.6% | [6] 7%

CC1=NN(C(=O)c2ccc(Cl)cc2)C(=O)C1N=Nc1ccc(S(=O)(=O)Nc2ccccn2)cc1 (stereo unspecified)
inactive: [1] -0.85% | [2] 16.8% | [3] 14.7% | [4] 20.2% | [5] -10.6% | [6] 30.7%

CCOC(=S)SCc1ccc([N+](=O)[O-])cc1
inactive: [1] 69.8% | [2] 18.4% | [3] 27.8% | [4] 18.6% | [5] 43% | [6] 16.9%

COc1cc2c(cc1Oc1c(O)c(OC)cc3c1C(C)N(C)CC3)C(C)N(C)CC2 (stereo unspecified)
inactive: [1] 37.5% | [2] -8.1% | [3] 2.4% | [4] 0.8% | [5] 2.5% | [6] 14.9%

COC(=O)c1ccc(N(C)CCC(=O)COC(C)=O)cc1
inactive: [1] 17.9% | [2] 9.7% | [3] 12% | [4] -10.2% | [5] 7.6% | [6] 10.3%

Cc1ccccc1N1CCN(CC(O)Cc2ccccc2)CC1 (stereo unspecified)
inactive: [1] 19.6% | [2] 10% | [3] 12.1% | [4] -6.85% | [5] 15.1% | [6] 21.1%

CC(C)COC(=O)C(=O)OCC(C)C
inactive: [1] 14.9% | [2] 23.1% | [3] -6.45% | [4] 34% | [5] -5.05% | [6] -14.7%

COc1cc(O)c2c(c1)C(=O)c1cc(C)cc(O)c1C2=O
inactive: [1] -15.1% | [2] -22.9% | [3] -18.6% | [4] -21.1% | [5] -26.2% | [6] -10.8%

CCOC(=O)CNCc1ccc(Cl)c(Cl)c1
inactive: [1] 16.1% | [2] 4.15% | [3] 28.2% | [4] -15.6% | [5] 26.9% | [6] 21.9%

Nc1nc(N)c2c(Cl)c(CNc3ccc(C(=O)NC(CC(=O)O)CC(=O)O)cc3)ccc2n1
inactive: [1] 19% | [2] 9.65% | [3] 22.2% | [4] -1.35% | [5] -4.05% | [6] 14.4%

Cc1ccc(NC(=O)C(c2ccccc2)c2ccccc2)cc1
inactive: [1] 0.15% | [2] 19.4% | [3] 3.8% | [4] -2.55% | [5] 20.2% | [6] 6.75%

O=C1c2ccccc2C(=O)N1CNc1ccccc1S
inactive: [1] 13.2% | [2] 5.1% | [3] 19.6% | [4] 28.4% | [5] 22.1% | [6] -8%

Cc1cc2c(c(C(C)(C)C)c1)OC(=O)/C2=C1/C(=O)Oc2c1cc(C)cc2C(C)(C)C
inactive: [1] 8.3% | [2] -8% | [3] -9.25% | [4] 0.85% | [5] 2.3% | [6] -12.8%

C[Si](C)(C)c1ccc2c(c1O)C(=O)c1ccccc1C2=O
inactive: [1] 10.6% | [2] 16.9% | [3] 31.9% | [4] 53.6% | [5] -1.15% | [6] 3.3%

CSc1nc2c(cnn2C)c(=O)[nH]1
inactive: [1] 14.7% | [2] -1.95% | [3] 3.3% | [4] -4.55% | [5] 10.5% | [6] 24.6%

CCN(CC)c1ncnc2n[nH]nc12
inactive: [1] -1.5% | [2] -15.6% | [3] -18% | [4] -27.9% | [5] -28.5% | [6] 3.45%

CCCCC(C)C(C)O (stereo unspecified)
inactive: [1] -28.5% | [2] -62.1% | [3] -24.6% | [4] 11.2% | [5] -33.9% | [6] -0.8%

CC1(C)CNC[C@@](C)(O)C(=O)NC(C)(C)CNC[C@@](C)(O)C(=O)N1
inactive: [1] 9.75% | [2] 5.75% | [3] -32.6% | [4] 4.7% | [5] -46.3% | [6] -9.2%

Cc1cc(N/N=C/c2ccc(Cl)cc2)c2cc3c(cc2n1)OCO3
inactive: [1] 24.2% | [2] -4.5% | [3] -7% | [4] 1.6% | [5] 27.5% | [6] 14.7%

CC(=O)NNC(=S)N/C=C(/C(=O)c1ccccc1)c1ccccc1
inactive: [1] -22.7% | [2] -9.45% | [3] -16.7% | [4] 3.75% | [5] -16.4% | [6] -6.9%

CCc1c(C#N)c(=O)[nH]c(=O)n1CCN1CCN(C(=O)NCCCCCCNC(=O)N2CCN(CCn3c(CC)c(C#N)c(=O)[nH]c3=O)CC2)CC1
inactive: [1] 4.6% | [2] 2.55% | [3] -14.4% | [4] -23.6% | [5] 2.7% | [6] -26.1%

CCOC(=O)c1ccc(=O)n2c1[nH]c1ccccc12
inactive: [1] 9.05% | [2] -5.65% | [3] -15.5% | [4] -0.45% | [5] -2.75% | [6] -5.45%

N#CC(=Nc1ccccc1)c1cccc(Br)c1
inactive: [1] 34.5% | [2] 5.05% | [3] 18.9% | [4] 15.4% | [5] 21.4% | [6] 28.4%
